Rows were chosen to be rich in hits. Some 3.9% of all compounds tested hit in one or more screens of this group.
MITF TRPM1 HTS: increases MITF-driven TRPM1 promoter luciferase signal. activation, % at 12.5 µM. actives 0.75% (n = 300,000). AID 588334. SK-MEL-5 TRPM1-promoter luciferase, 24 h; % of positive control, neutral wells = 0;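 active = mean activation of at least 80% with every replicate also reaching 80%; inconclusive = mean reaches 80% but some replicate falls short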
HSF1 inh: HSF1 inhibition | AID 2098 | activity change, negative = inhibition, % at 7.5 µM (by protocol) | actives 0.77% (n = 300,000) | NIH3T3-HGL HSE-luciferase, MG132-induced, luminescence 8 h; stronger effect = lower value;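 active = more than half of replicate wells show activity change below -50%, luminescence cut by over half; inconclusive = some wells, but at most half, below -50%; inactive = no replicate well below -50%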;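 note: luciferase reports HSF-1 transcriptional activity via heat shock element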
HSF-1 act: increases HSF-1 driven luciferase reporter signal; NIH3T3-HGL HSF-1 luciferase reporter, MG132, 8 h; 100% = twice DMSO control signal; actives 1.7% (n = 300,000); activation, % at 9 µM; AID 504408;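 active = mean replicate activation of at least 50% with a set share of replicates each reaching 50%; inconclusive = only one of those two conditions met; inactive = mean below 50% and too few replicates reaching it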
Wnt act: activates Wnt/beta-catenin signaling in a reporter cell assay; activator, plate reader; activation, % at 9.35 µM; actives 1.2% (n = 300,000); AID 743398; in the data active = activation above about 30%, passing the limit was not always enough; inconclusive = no clear call, values can overlap the other calls
esBAF inh: inhibitors of esBAF chromatin remodeling in mouse ES cells; actives 2% (n = 350,000); Bmi1-luciferase knock-in reporter, 24 h; 100% = twice the neutral-well signal; reporter increase, % at 12.5 µM; in the data active = activation above about 40%; inconclusive = no clear call, values can overlap the other calls;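 note: a rise in the Bmi1 reporter signal indicates esBAF inhibition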
Large screens that a line does not name were inactive.

Cc1ccc(Sc2ncccc2O)cc1	Wnt act 69 (no result: esBAF inh)
Clc1ccccc1-c1nc(-c2ccccc2)n[nH]1	HSF-1 act 54, Wnt act 64
COc1ccc(NC(=O)c2ccc(-c3csc(C)n3)cc2)cc1	esBAF inh 41 (no result: MITF TRPM1 HTS)
Cc1cc(C)c(C(=O)COC(=O)c2ccc(NC(=O)CC#N)cc2)cc1C	none
Cc1ccc(COc2ccc(Br)cc2/C=N/O)cc1	HSF-1 act 94 (no result: Wnt act, esBAF inh)
Cc1cc(SCc2ccc([N+](=O)[O-])cc2)nc(=O)[nH]1	HSF-1 act 69.5
O=C1c2ccccc2-n2c1nc1ccccc1c2=O	esBAF inh 45 (no result: MITF TRPM1 HTS)
COc1cccc(NC(=O)c2cccc(Cl)c2)c1	MITF TRPM1 HTS 104, Wnt act 41, esBAF inh 71 (no result: HSF1 inh, HSF-1 act)
O=C(O)c1cc(-c2ccc(/C=C3/SC(=S)N(Cc4ccccc4)C3=O)o2)ccc1Cl	esBAF inh 54.1 (no result: HSF1 inh, HSF-1 act)
O=C(CCCn1c(=O)oc2ccccc21)Nc1ccccc1	esBAF inh 51 (no result: HSF1 inh, HSF-1 act)
O=C1c2cccnc2Oc2ccc(Cl)cc2N1Cc1ccc(F)cc1	HSF1 inh -79 (no result: esBAF inh)
CCOc1ccc(NC(=S)N(Cc2ccc(Cl)cc2)Cc2ccco2)cc1	HSF-1 act 176
CCC(=O)N1CCN(c2ccc(NC(=O)c3ccccc3)cc2)CC1	none (no result: esBAF inh)
CC(=O)C1=C(C)NC(SCC(=O)c2ccccc2)=C(C#N)C1c1ccco1 (stereo unspecified)	HSF-1 act 77 (no result: MITF TRPM1 HTS, Wnt act, esBAF inh)
C=C1CCC[C@]2(C)C[C@H]3OC(=O)C(CNCC(C)C)[C@H]3CC12 (stereo partly specified)	HSF-1 act 68.0
O=C(CSC1=NCCN1)Nc1cccc([N+](=O)[O-])c1	Wnt act 40.9
COc1ccc(-c2cc(-c3ccc(C)cc3)n[nH]2)c(O)c1	Wnt act 55.2, esBAF inh inconclusive
Cc1cc(=O)oc2cc(OCC(=O)Nc3nccs3)ccc12	HSF-1 act inconclusive, Wnt act 38
CC(=O)Nc1ccc(SCC(=O)c2cc(C)n(-c3ccccc3)c2C)cc1	HSF1 inh -68
CC(OC(=O)c1nsc(Cl)c1Cl)C(=O)NCc1ccc2c(c1)OCO2 (stereo unspecified)	HSF1 inh -85
C[C@H]1CN([C@@H](C)CO)C(=O)c2cc(NS(C)(=O)=O)ccc2O[C@@H]1CN(C)Cc1ccc(-c2ccccc2)cc1	none (no result: MITF TRPM1 HTS, HSF1 inh, HSF-1 act, Wnt act)
O=C(O)CCC(=O)/C=C/c1ccccc1	none (no result: esBAF inh)
FC(F)(F)c1nnc2c(Sc3ccccc3)nc3ccccc3n12	none (no result: MITF TRPM1 HTS, esBAF inh)
N#C/C(=C\c1ccc(OCc2ccc(C(=O)O)cc2)cc1)C(=O)NCc1ccccc1	none
O=C(N/N=C/c1ccccc1F)c1csc2c1CCCC2	HSF-1 act 65 (no result: Wnt act, esBAF inh)
CCCNC(=O)N1[C@H](C#N)[C@@H](c2ccc(C3=CCCCC3)cc2)[C@@H]1CO	none (no result: MITF TRPM1 HTS, HSF1 inh, HSF-1 act, Wnt act)
COc1ccc(/C=C/C(=O)C(C(N)=O)=C2SCCS2)cc1	none (no result: esBAF inh)
O=C(C[C@H]1CC[C@H](NC(=O)C2CC2)[C@@H](CO)O1)Nc1ccccc1	none (no result: MITF TRPM1 HTS, HSF1 inh, HSF-1 act, Wnt act)
Cc1ccc2nc(-c3ccc(NC(=O)COCC(=O)O)cc3)sc2c1	Wnt act 38 (no result: MITF TRPM1 HTS, esBAF inh)
NC(=O)C(C(=O)/C=C/c1ccc(Cl)cc1)=C1SCCS1	HSF-1 act 210.1
COc1ccc(C(=O)CCc2ccc(OC)c(OC)c2)cc1	none (no result: esBAF inh)
Cc1ccc(Cc2c(-c3ccc(F)cc3)nc3cc(C)ccn23)cc1	esBAF inh 44 (no result: MITF TRPM1 HTS, HSF1 inh, HSF-1 act)
CCc1cccc(NC(=O)CSc2nc(C)cs2)c1	esBAF inh 82 (no result: MITF TRPM1 HTS, HSF1 inh, HSF-1 act)
Nc1cc(SCc2ccc([N+](=O)[O-])cc2)ncn1	Wnt act 36.7 (no result: HSF1 inh, HSF-1 act)
CS(=O)(=O)N1CCN(c2cnn(-c3ccccc3)c(=O)c2Cl)CC1	none
O=C(c1cc(-c2ccc(F)cc2)on1)N1CCCC1	HSF-1 act 62 (no result: Wnt act)
C[C@H](CO)N1C[C@H](C)[C@H](CN(C)C(=O)Nc2ccc3c(c2)OCO3)OCCCC[C@H](C)Oc2ccc(NC(=O)Nc3ccc(F)cc3)cc2C1=O	none (no result: MITF TRPM1 HTS, HSF1 inh, HSF-1 act, Wnt act)
C[C@@H]1CN([C@H](C)CO)C(=O)c2cc(NC(=O)CCCN(C)C)ccc2O[C@H]1CN(C)C(=O)NC1CCCCC1	none (no result: MITF TRPM1 HTS, HSF1 inh, HSF-1 act, Wnt act)
Cc1ccc(/C=N/NC(=O)c2cc(C)oc2C)cc1	esBAF inh inconclusive (no result: MITF TRPM1 HTS)
COc1cccc(/C=C/C(=O)NNC(=O)c2ccncc2)c1OC	none (no result: HSF1 inh, HSF-1 act)
C[C@@H]1CN([C@H](C)CO)C(=O)c2cc(N(C)C)ccc2O[C@H]1CN(C)S(=O)(=O)c1ccc(F)cc1	none (no result: MITF TRPM1 HTS, HSF1 inh, HSF-1 act, Wnt act)
CCN(CC)c1ccc(/C=N/NC(=O)CC(C)C)cc1	none
CCCN1C[C@@H](C)[C@@H](OC)CN(C)C(=O)c2ccc(NS(C)(=O)=O)cc2OC[C@H]1C	none (no result: MITF TRPM1 HTS, HSF1 inh, HSF-1 act, Wnt act)
O=C(O)c1cc(S(=O)(=O)N(Cc2ccccc2)c2ccccc2Cl)ccc1Cl	HSF1 inh -52.3 (no result: MITF TRPM1 HTS)
Cc1noc(C)c1NC(=O)Nc1ccc2c(c1)CC(=O)N([C@H](C)CO)C[C@H](C)[C@H](CN(C)C(=O)Nc1ccc(C(F)(F)F)cc1)O2	none (no result: MITF TRPM1 HTS, HSF1 inh, HSF-1 act, Wnt act)
O=C(NC1CCCCCCC1)c1ccc(F)cc1	none
CCN(Cc1ccncc1)C(=O)c1cc(COc2ccc(F)cc2Cl)on1	none
COc1cccc(NC(=O)CN2C(=O)COc3ccc(S(=O)(=O)N4CCC(C)CC4)cc32)c1	HSF-1 act 86
Oc1ccc2ccccc2c1CN1CCCC1	none
CCOC(=O)c1c(C)oc2c1cc(O)c1ccccc12	HSF-1 act 58 (no result: Wnt act, esBAF inh)
CCN(CC)S(=O)(=O)c1ccc(NS(=O)(=O)c2cccc(C)c2)cc1	Wnt act 39
C[C@H](CO)N1C[C@H](C)[C@@H](CN(C)CC2CCCC2)Oc2cc(Br)ccc2S1(=O)=O	none (no result: MITF TRPM1 HTS, HSF1 inh, HSF-1 act, Wnt act)
CCn1c(N)nc2ccccc21	esBAF inh 53
CC(C)(C)C(=O)/C=C(\N)c1ccncc1	none
C=C1CCC[C@]2(C)C[C@H]3OC(=O)C(CNCCN(C)C)[C@H]3CC12 (stereo partly specified)	none
C[C@@H]1CN([C@@H](C)CO)S(=O)(=O)c2ccc(C3=CCCCC3)cc2O[C@H]1CN(C)C(=O)c1ccncc1	none (no result: MITF TRPM1 HTS, HSF1 inh, HSF-1 act, Wnt act)
Cc1ccsc1/C=N/NC(=O)c1c[nH]c2ccccc12	Wnt act inconclusive
Cc1ccc(OCc2cc(C(=O)N3CCN(C)C[C@@H]3c3ccccc3)no2)cc1C	MITF TRPM1 HTS 113, HSF-1 act 56 (no result: esBAF inh)
COC(=O)c1ccc(Nc2nc(N3CCOCC3)nc(N3CCOCC3)n2)cc1	MITF TRPM1 HTS 93
C[C@@H]1CN([C@H](C)CO)C(=O)c2cc(NC(=O)CCN3CCOCC3)ccc2O[C@H]1CN(C)C(=O)Nc1ccc2c(c1)OCO2	none (no result: MITF TRPM1 HTS, HSF1 inh, HSF-1 act, Wnt act)
COc1ccc(N2C(=O)/C(=C\c3ccco3)N=C2SCC(=O)NC(C)C)cc1Cl	none (no result: esBAF inh)
CCCNC(=O)Nc1cccc(NC(C)=O)c1	none
O=C1c2cccc3cccc(c23)C(=O)N1CCN1CCN(CC(O)COc2ccc3ccccc3c2)CC1 (stereo unspecified)	none (no result: esBAF inh)

High-throughput results: PubChem BioAssay, Broad Institute
